What all share (assay): NCI-60 one-dose screen, 48 h (100 = growth as untreated, 0 = no growth, -100 = all killed)
Conditions in all cases: 10 µM unless noted

Assay [1] deals with NCI-H23 lung.
Assay [2] concerns NCI-H226 lung.
Assay [3] concerns NCI-H322M lung.
The test system of assay [4] is HOP-62 NSCLC.
For assay [5], the system named is NCI-H460 lung.
Assay [6] deals with HOP-92 NSCLC.
For assay [7], the system named is NCI-H522 lung.
Assay [8] relates to A549/ATCC NSCLC.
Assay [9] relates to 786-0 renal.
For assay [10], the system named is COLO 205 colon.
Assay [11] concerns DU-145 prostate.
Assay [12] relates to K-562 leukemia.
The subject of assay [13] is MALME-3M melanoma.
Assay [14] has as its system MDA-MB-231 breast.
For assay [15], the system named is RXF 393 renal.
For assay [16], the system named is SF-268 CNS.
The test system of assay [17] is SF-295 CNS.
Assay [18] relates to SF-539 CNS.
Assay [19] concerns UACC-257 melanoma.
For assay [20], the system named is M14 melanoma.

“And” between values parts separate entries of the source, which are not always exact repeats. Equal values may be shown once. This is part of a sample that, as a whole, favours compounds with a hit. Of some 83,000 tested, about 20% had one in any assay.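 Cell lines were cultured in 96-well plates, exposed to a single compound concentration, and assessed for percent growth 48 hours later.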 Unmarked numbers belong to inactive results. The source made the active and inactive calls. The calls were made as follows: active = growth percent below 10; inactive = the rest.

Turning to `Cc1cccc(Cc2cnc(NC(=O)CCCOc3ccc(Cl)cc3)s2)c1`, the growth in assay [1] is 54%; in assay [2], 53.8%; in assay [3] it was 44.7%; in [4] it was 28.7%; in assay [5] it was 9.65% (active); in [6], 52.2%. Also, the growth in assay [7] was 42.5%; in assay [8] it was 10.7%; in assay [9], 11%; in assay [10], 15.2%; in assay [11] it was 24.2%; in assay [12], 25.8%. Besides, the growth in [13] is 32.5%; in assay [14], 42.4%; in assay [15], 4.99% (active); in assay [16], 50.2%; in assay [17] it was 12.6%; in assay [18], 8.78% (active). The growth in [19] is 23%; in [20], -1.79% (active).

On to `CCCCCO/N=C\c1c2c(O)c3c(O)c(C)c4c(c3c1O)C(=O)C(C)(O/C=C\C(OC)C(C)C(OC(C)=O)C(C)C(O)C(C)C(O)C(C)/C=C\C=C(\C)C(=O)N2)O4` (stereo not given), for which the growth in [1] is 19.7%; in assay [2], 26.9%; in [3], 53.2%; in assay [4] it was 34.7%; in [5] it was 5.62% (active); in assay [6], -5.96% (active). The growth in [7] is 6.3% (active); in [8] it was 20.9%; in [9], 31.6%; in assay [10] it was 2.86% (active); in assay [11], 36%; in assay [12] it was 17.6%. The growth in [13] is 41.2%; in assay [14], 31.4%; in assay [15], 36.6%; in [16], 31.2%; in [17], 7.23% (active); in [18] it was 37.3%. Moreover, the results for the growth in assay [19] and in assay [20] were 8.59% (active) and 28.2%, respectively.

In the case of `CCc1c2c(nc3ccc(OCc4ccc(B5OC(C)(C)C(C)(C)O5)cc4)cc13)-c1cc3c(c(=O)n1C2)COC(=O)[C@]3(O)CC`, the growth in assay [1] was -23.1% (active); in assay [2] it was -44% (active); in assay [3], 6.44% (active); in [4], -4.19% (active); in assay [5], 1.68% (active); in assay [6], -9.71% (active). Moreover, the growth in assay [7] was 3.47% (active); in [8], 10.8%; in assay [9], 10.6%; in assay [10] it was 18.8%; in [11], 3.05% (active); in assay [12], 19.8%. In addition, the growth in assay [13] is -6.1% (active); in assay [14], 34.2%; in [15], -25.7% (active); in assay [16], 5.96% (active); in assay [17], 5.44% (active); in [18], -35.6% (active). For the same molecule, the growth was -9.18% (active) in assay [19] and 2.91% (active) in assay [20].

Regarding `COc1cc(CNC(=O)CCCC/C=C/C(C)C)ccc1OCc1cn(-c2ccc([N+](=O)[O-])cc2)nn1`, the growth was 83.2% in assay [1]; 89.6% in [2]; 97.9% in assay [3]; 80.9% in assay [4]; 99.8% in [5]; 90.3% in [6]. Further, the growth in assay [7] was 78.2%; in assay [8] it was 84.1%; in assay [9] it was 93.7%; in assay [10], 118%; in [11], 105%; in assay [12] it was 74.5%. The growth is 98.4% in assay [13]; 75.3% in assay [14]; 99.7% in assay [15]; 86.1% in [16]; 89% in [17]; 104% in [18]. The values for the growth in assay [19] and in assay [20] were 82.6% and 89.7%, respectively.

`Cc1ccc(-c2nc3nc(-c4ccc(F)cc4)nc(N4CCCNCC4)c3o2)cc1`: the growth in [1] was -79.2% (active); in assay [2], 112%; in [3] it was -99% (active); in assay [4], -62.2% (active); in assay [5], -83.2% (active); in [6] it was -57.6% (active). Besides, the growth in assay [7] was -65.2% (active); in assay [8], -82.4% (active); in assay [9], -86.4% (active); in assay [10] it was -77.6% (active); in assay [11] it was -94.8% (active); in assay [12] it was -28.4% (active). Also, the growth in [13] was -72.7% (active); in assay [14], -85.1% (active); in [15], -79.8% (active); in assay [16] it was -65.7% (active); in assay [17], -86.3% (active); in assay [18], -97.9% (active). Further, the growth was -72.2% (active) in assay [19] and -86.6% (active) in assay [20].

For the molecule `N=C(N)c1ccc(-c2ccc(-c3ccc(F)cc3)s2)nc1`, the growth in assay [1] was 81.8%; in [2] it was 72.1%; in assay [3], 66%; in assay [4], 80.5%; in assay [5], -13.2% (active); in assay [6], 69.8%. Besides, the growth in assay [7] was 64%; in assay [8], 59.1%; in assay [9], 88.7%; in assay [10], -46.7% (active); in [11], 81.5%; in assay [12], 0.099% (active). The growth in assay [13] is 89.5%; in assay [14], 57.1%; in [15] it was 80.1%; in assay [16], 87.6%; in assay [17], 79.5%; in assay [18], 79.6%. The growth in [19] was 93%; in assay [20], 76.1%.

`O=C(O)C1C2CCC1C(O)C2` (stereo not given): the growth in assay [1] is 99.1% and 99.6%; in assay [2], 94.5%; in assay [3], 115% and 97.6%; in assay [4], 87.9% and 112%; in assay [5] it was 112% and 111%; in assay [6] it was 108% and 97.6%. Moreover, the growth in [7] is 87.6% and 98.6%; in assay [8] it was 102% and 100%; in [9] it was 98.2% and 96.5%; in [10] it was 102% and 106%; in [11] it was 100% and 108%; in assay [12], 107% and 92.7%. The growth in assay [13] is 109% and 86.3%; in [14], 103% and 113%; in assay [15] it was 111% and 116%; in [16] it was 97.7% and 101%; in assay [17] it was 108% and 121%; in assay [18], 94.9% and 101%. Also, the growth was 100% and 103% in assay [19]; 98.8% and 95.4% in [20].

The values above are taken from PubChem BioAssay (NCI).
